{
  "source": "PubChem BioAssay (NCATS)",
  "note": "Results filed as inconclusive are left out. Entries that show only a call come without a potency. A number with no mark means an inactive call. Active and inactive are the calls of the source. The call rests on the fitted dose curve; in most records, active means well fitted cell-killing curve with a large enough effect; inconclusive means small, poorly fitted or top-dose-only effect, or effect the other way; inactive means flat fitted curve, though single readings scatter.",
  "data": [
    {"test_system": "C33A", "assay": "Primary qHTS to identify gynecologic anti-cancer compounds using libraries of approved drugs and bioactive compounds (AID 1345084); further: nearly all actives have a fitted effect of over 55% in size", "conditions": "Gynecologic cancer cell panel viability, ATPlite luminescence, 48 h; series mostly up to 57.5 µM", "how_it_was_run": "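In this quantitative HTS, cell killing is estimated from loss of ATP-dependent luciferase light. Cells see five compound concentrations over a 48 h exposure.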", "values": [
      {"smiles": "CC(c1c[nH]c2ccccc12)C(O)C(=O)O", "note": "(stereo not given)", "Potency": "inactive"},
      {"smiles": "CC(C)C(=O)c1cn(CC(=O)COc2ccc(Oc3ccccc3)cc2)c2ccc(C(=O)O)cc12", "Potency": "inactive"},
      {"smiles": "CC1=C(C)C(=O)OC(C(C)(O)C2CCC3C4CC=C5CC(OC6OC(COC7OC(CO)C(O)C(O)C7O)C(O)C(O)C6O)CC(O)C5(C)C4CCC32C)C1", "note": "(stereo not given)", "Potency": "inactive"},
      {"smiles": "CC(=O)OC[C@@]12[C@H](O)C[C@]3(C)C(=CCC4[C@@]5(C)CC[C@H](O[C@@H]6O[C@H](C(=O)O)[C@@H](O[C@@H]7O[C@H](CO)[C@@H](O)[C@H](O)[C@H]7O)[C@H](O)[C@H]6O[C@@H]6O[C@H](CO)[C@@H](O)[C@H](O)[C@H]6O)[C@](C)(CO)C5CC[C@]43C)[C@@H]1CC(C)(C)[C@@H](OC(C)=O)[C@@H]2O", "note": "(stereo not given in full)", "activity change, negative = cytotoxicity": "-7.61% [at 11.6 µM]"},
      {"smiles": "CC12CCC3c4ccc(O)cc4CCC3C1CCC2OC1OC(C(=O)O)C(O)C(O)C1O", "note": "(stereo not given)", "Potency": "inactive"},
      {"smiles": "COc1ccccc1-n1c(SCC(=O)Nc2nc3ccc(C)cc3s2)nc2c(c1=O)SCC2", "Potency": "inactive"},
      {"smiles": "CC1(C)CC[C@]2(C(=O)O[C@@H]3O[C@H](CO)[C@@H](O)[C@H](O)[C@H]3O)CC[C@]3(C)C(=CCC4[C@@]5(C)C[C@@H](O)[C@H](O)[C@@](C)(CO)C5CC[C@]43C)C2C1", "note": "(stereo not given in full)", "Potency": "inactive"},
      {"smiles": "C=CC1(C)C=C2C(=O)CC3C(C)(C)CCCC3(C(=O)O)C2(O)CC1", "note": "(stereo not given)", "Potency": "inactive"},
      {"smiles": "O=C(O)c1n[nH]c2c1C[C@H]1C[C@@H]21", "Potency": "inactive"},
      {"smiles": "COC(=O)C1=COC(O[C@@H]2O[C@H](CO)[C@@H](O)[C@H](O)[C@H]2O)/C(=C\\COC(=O)c2ccc(OC3OC(CO)C(O)C(O)C3O)c(OC)c2)C1CC(=O)OCCc1ccc(O)cc1", "note": "(stereo not given in full)", "activity change, negative = cytotoxicity": "7.7% [at 11.6 µM]"},
      {"smiles": "CC(=O)OC[C@@]12[C@@H](OC(C)=O)C[C@@H](C)[C@](C)([C@@H]3C[C@H]4C=CO[C@H]4O3)[C@H]1CCC[C@]21CO1", "Potency": "inactive"},
      {"smiles": "C=CC1(C)CC(OC(=O)C(=C)C(O)COC(C)=O)C(C(=C)C(=O)OC)C(O)C1C(=C)CO", "note": "(stereo not given)", "Potency": "inactive"},
      {"smiles": "CC(=C/C(=O)O)/C=C/[C@]1(O)[C@@]2(C)CO[C@]1(C)C[C@H](O[C@@H]1O[C@H](CO)[C@@H](O)[C@H](O)[C@H]1O)C2", "Potency": "inactive"},
      {"smiles": "CC1CCC2(C)C(CC(O)C(O)C23CO3)C1(C)CCC1=CC(=O)OC1O", "note": "(stereo not given)", "Potency": "inactive"},
      {"smiles": "CC1CCC2(NC1)OC1C(=O)C3C4CCC5CC(O[C@@H]6O[C@H](CO)[C@@H](O)[C@H](O)[C@H]6O[C@@H]6O[C@@H](C)[C@H](O)[C@@H](O)[C@H]6O)CCC5(C)C4CCC3(C)C1C2C", "note": "(stereo not given in full)", "Potency": "inactive"},
      {"smiles": "Cc1nn(C)c(COc2ccc(N3CCN(S(=O)(=O)N(C)C)CC3)cc2)c1-c1cccc2c(CCCOc3cccc4ccccc34)c(C(=O)O)n(CCN3CCOCC3)c12", "Potency": "inactive"},
      {"smiles": "C=C(C)[C@@H](C)[C@H]1O[C@]23C[C@]4(CO2)C(CCC2[C@@]5(C)CC[C@H](O[C@@H]6OC[C@H](O)[C@H](O[C@@H]7O[C@H](CO)[C@@H](O)[C@H](O)[C@H]7O)[C@H]6O[C@@H]6O[C@@H](CO)[C@H](O)[C@H]6O)C(C)(C)C5CC[C@]24C)C3[C@@](C)(O)[C@@H]1OC(C)=O", "note": "(stereo not given in full)", "activity change, negative = cytotoxicity": "0.663% [at 11.6 µM]"},
      {"smiles": "CCCCN(CCCC)C(=O)CN1C[C@H](c2ccc3c(c2)OCO3)[C@@H](C(=O)O)[C@@H]1c1ccc(OC)cc1", "Potency": "inactive"},
      {"smiles": "COc1c(C)c(OCC=C(C)C)cc2c1C(=O)NC2=O", "Potency": "inactive"},
      {"smiles": "COC(=O)C1=CO[C@@H](O[C@@H]2O[C@H](CO)[C@@H](O)[C@H](O)[C@H]2O)[C@@H]2[C@@H](C(=O)OC)[C@@H](O)C(O)[C@H]12", "note": "(stereo not given in full)", "Potency": "inactive"},
      {"smiles": "C=C(C(=O)O)C1CCC(C)C2CCC(=O)OC2(C)C1", "note": "(stereo not given)", "Potency": "inactive"},
      {"smiles": "COc1cc(/C=C/C(=O)O[C@H]2[C@H](OC(=O)/C=C/c3cc(OC)c(O)c(OC)c3)O[C@H](CO[C@@H]3O[C@H](CO)[C@@H](O)[C@H](O)[C@H]3O)[C@@H](O)[C@@H]2O)ccc1O", "Potency": "inactive"},
      {"smiles": "COc1c(C)c2c(c(O)c1C/C=C(\\C)CC/C=C(\\C)CCC(=O)O)C(=O)OC2", "Potency": "inactive"},
      {"smiles": "C=C1[C@H]2CC[C@]3(O)[C@@](CC[C@@H]4[C@](C)(C(=O)O)CCC[C@]43C)(C2)[C@H]1OC(=O)/C(C)=C\\C", "Potency": "inactive"},
      {"smiles": "CC(=O)O[C@H]1[C@H](Oc2ccccc2COC(=O)C2(O)C=CCCC2=O)O[C@H](CO)[C@@H](O)[C@@H]1O", "note": "(stereo not given in full)", "Potency": "inactive"}
    ]}
  ]
}
